According to publication PMC4336329 (PLoS ONE, 2015):
Screen size: about 310,000 compounds; about 2,200 (0.71%) showed an effect of 50% or more. Effects have a minus sign here. What follows is part of a selection rich in strong results, with near analogues and random picks from the rest.

biological target: human ether-à-go-go-related gene (hERG) potassium channel (human, UniProt Q12809); test: primary screen, population patch clamp on CHO cells stably expressing hERG; higher = less effect of the substance
Sequence (Q12809 whole entry, looked up): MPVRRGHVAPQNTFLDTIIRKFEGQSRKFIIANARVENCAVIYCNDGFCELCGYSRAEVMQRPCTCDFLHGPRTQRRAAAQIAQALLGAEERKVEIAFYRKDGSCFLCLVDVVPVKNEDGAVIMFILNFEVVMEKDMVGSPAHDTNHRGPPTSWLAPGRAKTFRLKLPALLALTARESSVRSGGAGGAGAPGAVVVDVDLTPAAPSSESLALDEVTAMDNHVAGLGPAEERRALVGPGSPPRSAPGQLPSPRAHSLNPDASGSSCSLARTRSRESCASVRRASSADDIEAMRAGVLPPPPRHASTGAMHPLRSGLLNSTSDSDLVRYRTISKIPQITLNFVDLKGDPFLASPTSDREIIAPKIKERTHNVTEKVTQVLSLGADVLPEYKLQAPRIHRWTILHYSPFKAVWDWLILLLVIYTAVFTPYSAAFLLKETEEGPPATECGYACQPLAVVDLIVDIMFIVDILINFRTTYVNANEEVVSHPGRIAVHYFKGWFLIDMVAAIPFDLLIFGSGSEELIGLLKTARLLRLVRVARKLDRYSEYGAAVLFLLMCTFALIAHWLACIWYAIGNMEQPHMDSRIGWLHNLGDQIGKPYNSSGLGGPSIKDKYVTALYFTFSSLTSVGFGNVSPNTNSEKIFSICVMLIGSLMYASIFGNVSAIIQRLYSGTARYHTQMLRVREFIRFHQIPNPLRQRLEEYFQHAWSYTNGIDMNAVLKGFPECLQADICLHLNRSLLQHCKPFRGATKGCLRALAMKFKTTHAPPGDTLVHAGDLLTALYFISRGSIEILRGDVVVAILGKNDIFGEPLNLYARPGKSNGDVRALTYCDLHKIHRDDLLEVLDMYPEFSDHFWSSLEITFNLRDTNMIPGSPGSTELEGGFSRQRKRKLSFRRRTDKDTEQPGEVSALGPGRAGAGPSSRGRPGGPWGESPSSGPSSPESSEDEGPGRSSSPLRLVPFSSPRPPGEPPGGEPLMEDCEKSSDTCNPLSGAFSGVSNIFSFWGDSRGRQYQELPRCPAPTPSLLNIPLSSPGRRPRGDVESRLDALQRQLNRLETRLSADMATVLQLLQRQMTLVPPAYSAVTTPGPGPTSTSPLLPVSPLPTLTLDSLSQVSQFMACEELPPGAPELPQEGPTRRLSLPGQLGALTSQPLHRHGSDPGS

SMILES	hERG current change (%, negative = inhibition) at 1uM [%]
COc1ccc(N2CCN(c3ncnc4c3cnn4-c3ccc(C)cc3C)CC2)cc1	13.6
C#CCSc1nc(N)c2c(n1)OC(N)=C(C#N)C2c1cccnc1 (stereo not shown)	4.59
CCN1CCN(CC(=O)Nc2cc(C(F)(F)F)ccc2OCCOC)CC1.O=C(O)C(=O)O	-70.9
Cc1ccc2nc3c(cc(C(=O)NCCc4ccccc4)c(=N)n3CC3CCCO3)c(=O)n2c1 (stereo not shown)	-84
Cc1ccc(Nc2nc(NCCCN3CCOCC3)nc(N)c2[N+](=O)[O-])cc1	-56.2
COc1ccc(CCN(C)C2CCCN(S(=O)(=O)c3ccccc3)C2)cc1OC (stereo not shown)	-64.9
O=C(CN=C1NS(=O)(=O)c2ccccc21)OCC(=O)c1ccccc1	10.8
O=C(CNCCCO)Nc1cc(C(F)(F)F)cc(NC(=O)CNCCCO)c1Cl	9.02
C/C(=N/OCO/N=C(\C)c1ccc(F)cc1F)c1ccc(F)cc1F	21.9
c1ccc2c(c1)OCCOCCOCCO2	13.2
COc1cc2c(cc1OC)CN(CC(=O)Nc1ccccc1C(=O)NC1CC1)CC2	-6.04
COc1ccc(OCC(=O)Nc2ccc(OC)c(S(=O)(=O)N3CCCCC3)c2)cc1	-2.82
Cc1cccc(NC(=O)c2c(F)c(F)c(F)c(F)c2F)c1	-0.482
CSc1ccc(/C=N/N2CCN(Cc3ccccc3Cl)CC2)cc1	9.96
COc1ccc(C2c3ccc4ccccc4c3Oc3ncn(CCN(C)C)c(=N)c32)cc1 (stereo not shown)	-40.1
Cc1ccc(N2C(=O)C(CN3CCCCC3)C2c2ccccc2)cc1 (stereo not shown)	-4.6
CCOC(=O)C1(CCCc2ccccc2)CCN(Cc2cnn(C)c2)CC1	-46.4
CCN(CC)CCN(C(=O)C1=COCCO1)c1nc2c(OC)ccc(OC)c2s1.Cl	-84.9
CCOc1ccccc1CN1CCN(Cc2nc3c(s2)CCCC3)CC1CCO (stereo not shown)	-26.6
COc1ccc(COc2ccsc2C(=O)Nc2ccc(Cl)c(Cl)c2)cc1	13.6
Cc1ccccc1NC(=O)CSC(N)=O	24
COc1ccccc1NS(=O)(=O)c1cccc(C(=O)NCC(c2ccc(F)cc2)N2CCOCC2)c1 (stereo not shown)	-2.64

SMILES	hERG current change (%, negative = inhibition) at 1uM [%]
COc1ccccc1N/C(N)=N/c1nc(C)cc(C)n1	-2.38
COc1cc(OC)cc(C(=O)NCC(=O)OC2CCCCC2=O)c1 (stereo not shown)	-1.67
CN(C(=O)CCN1C(=O)c2ccccc2C1=O)c1ccccc1	15.8
CCCc1nc(NC(C)=O)c(C#N)c(-c2ccco2)c1CC	0.0807
O=C(Nc1ccc2c(c1)OCO2)C1CCN(C(=O)c2ccc([N+](=O)[O-])cc2)CC1	-74.6
COc1cc(C(=O)Nc2ccc3nc4n(c(=O)c3c2)CCCCC4)cc(OC)c1OC	-1.94
CCOc1ccc(CNC(=O)C2CCCN(c3nnc(C)c4c(C)n(-c5ccccc5)nc34)C2)cc1 (stereo not shown)	8.87
COc1ccc(OCC(=O)Nc2c3c(nn2-c2ccccc2)CS(=O)(=O)C3)cc1	7.69
COc1ccc(-c2oc3cccnc3c2C#CC2(O)CCCCC2)cc1	6.61
O=C1CC2(CCN(C(=O)COc3ccc(Cl)cc3)CC2)Oc2ccccc21	-70.4
Oc1ccc(/C=N/N2CCCCC2)cc1O	14.2
COc1cccc(N2CCN(C(=O)CC(NC(=O)c3ccccc3)c3ccccc3)CC2)c1 (stereo not shown)	-27
COc1ccc(CCNC(=O)Cc2cccs2)cc1	16.8
N=c1c(C(=O)NC2CCCCC2)cc2c(=O)n3ccccc3nc2n1Cc1ccc(F)cc1	-29.5
CCCCCCNC(=O)c1cc(-c2ccco2)nc2ccccc12	7.12
Cc1cc(C)nc(-n2nc(C)cc2NC(=O)c2cccc(S(=O)(=O)N(C)C)c2)n1	8.89
Cc1cc(=O)n2nc(N3CCCC3C(=O)Nc3cccc(Cl)c3C)sc2n1 (stereo not shown)	12.5
O=C(NCCN1C(=O)C2C3C=CC(C3)C2C1=O)Nc1ccccn1 (stereo not shown)	5.7
COc1cn(-c2ccccc2)nc1C(=O)OCC(=O)Nc1ccc(C)c(C)c1	12.1
CCn1c2nc(SCCN3CCOCC3)nnc2c2cc(C)cc(C)c21	-69.2
COc1ccc(CN2CCN(Cc3cccn3-c3ncccn3)CC2CCO)c(C)c1C (stereo not shown)	-80.4
COc1ccc2c(c1)N1CCN=C1N2C.Cl	5.26

SMILES	hERG current change (%, negative = inhibition) at 1uM [%]
CN(C)CCCNC1=CC(=O)CC(c2ccccc2)C1 (stereo not shown)	-1.56
COc1c(Cl)cc(Cl)cc1CNCCNCC(C)O.Cl (stereo not shown)	5.98
C=CCNC(=O)CN1CCC(n2nnc3cc(C(F)(F)F)ccc32)CC1	-0.772
COc1ccc(CC2(CO)CCN(C(C)COc3ccccc3)CC2)cc1 (stereo not shown)	-68.4
CCCCNC(=O)N1CCOCCOCCN(C(=O)NCCCC)CCOCCOCC1	7.75
Cc1ccc(S(=O)(=O)Nc2ccc(C(=O)NCc3cccnc3)cc2)cc1	10.9
COc1ccc2[nH]c(C(=O)O)c(CCNC(=O)/C=C/c3ccc(O)c(OC)c3)c2c1	13.1
COc1ccccc1NC(=O)Cn1nnc(-c2ccccc2NC(=O)c2ccco2)n1	14.7
Cc1cccn2c(=O)c3cc(C(=O)NC4CCCCCC4)sc3nc12	15.1
CN(CC1CCN(CCc2cccc(C(F)(F)F)c2)CC1)C(=O)c1ccccc1	-56.1
CC1CN(C(=O)c2c(Br)cnn2C)CC(C)O1 (stereo not shown)	4.32
Br.CC(C)(C)c1ccc(CN2C3=NCCCN3c3ccccc32)cc1	-79.7
C=CCNC(=S)N1CCN(CCN=Cc2c(C)[nH]n(-c3ccc([N+](=O)[O-])cc3)c2=O)CC1	-27.3
COCCNC(=O)COC(=O)c1cccnc1SC	12.8
COc1cc(NC(=O)C2CC(=O)N(Cc3ccco3)C2)cc(OC)c1 (stereo not shown)	2.39
O=C1CCN(C(=O)Cc2ccccc2[N+](=O)[O-])CC1	14.3
CC(Cc1ccccc1Sc1ccccc1)N(C)C.O=C(O)/C=C\C(=O)O (stereo not shown)	-60.6
C/C=C(\C)C(=O)NCCN1C2=NC[C@H](C(C)C)N2C[C@H]1Cc1ccc(O)cc1	29.8
CCOC(=O)c1cnc2c(C(=O)OC)cccc2c1NCCN1CCOCC1	-47.1
O=C(OCc1cc(=O)n2c(n1)sc1ccccc12)c1ccc(O)cc1O	7.81
COc1cc(NC(=O)C/C(C)=N/NC(=O)C2CCCCC2)c(OC)cc1Cl	14.8
O=C1CC2(CCN(C(=O)C3CC(=O)N(c4ccccc4)C3)CC2)Oc2ccccc21 (stereo not shown)	-51.5

SMILES	hERG current change (%, negative = inhibition) at 1uM [%]
CN(C)CCCN(C(=O)COc1ccccc1)c1nc2c(F)cccc2s1.Cl	-55.8
Nc1nc(N2CCCCC2)nc(N2CCCCC2)n1	-78.5
COCCn1cc(C(=O)NCc2ccco2)c2c3ccccc3n(C)c2c1=O	5.73
CC(C)=CCN1CCN(Cc2ccc3nsnc3c2)CC1CCO (stereo not shown)	4.93
Cc1cc(C(=O)CN2CCN(CC(=O)Nc3cccc(F)c3)CC2)c(C)n1C1CC1	-7.82
O=C(CN1CCCC1)Nc1ccc(Cl)cc1C(=O)c1ccccc1.O=C(O)C(=O)O	0.588
CCOc1ccc(NC(=O)CCC(=O)c2ccc(OC)cc2)cc1	16.1
COc1cccc(C(=O)C2CCCN(Cc3cccc(C)n3)C2)c1 (stereo not shown)	-30.1
O=C(OCCN(CCOC(=O)c1ccncc1)S(=O)(=O)c1cccs1)c1ccncc1	-51.5
COc1ccccc1C1=NCc2nnc(CSC)n2-c2ccc(Cl)cc21	0.0726
Fc1ccccc1CNc1ccc(Cl)c(Cl)c1	11.7
NC(=O)C1CCN(C(=O)N2c3ccccc3Sc3ccccc32)CC1	0.149
Nc1ccccc1C(=O)N=Nc1[nH]c(N)c2ccccc12	21
COc1ccccc1/C=C/C(=O)Nc1cccc(S(=O)(=O)NC2=NCCCCC2)c1	13.1
COC(=O)C(C(=O)Nc1cccc(Cl)c1C)C1CCCC1 (stereo not shown)	5.04
Cc1ccc(C(=O)/C=C\NCc2ccccc2)cc1	7.27
O=c1cc(CN2CCN(Cc3ccccc3)CC2)c2cc(O)ccc2o1	-39.4
O=C(CCCc1ccccc1)NCc1ccc2c(c1)OCO2	8.58
O=C(Cc1ccc([N+](=O)[O-])cc1)N1CCN(c2ccc([N+](=O)[O-])cc2)CC1	-82.5
